Pf Dd2 growth – P. falciparum Dd2 growth inhibitors, primary screen, SYBR Green fluorescence, single dose replicates | 72 h; stronger effect = lower value | activity change, % at 10 µM | actives 2.3% (n = 94,000); in the data active means activity change below about -80%
T cruzi growth – T. cruzi intracellular proliferation inhibitors, primary screen, cell-based, beta-gal Tulahuen parasites, NIH3T3 host, luminescence; T. cruzi beta-gal in NIH3T3, GalScreen luminescence, 90 h; inhibition, % at 8.34 µM; actives 5.9% (n = 77,000); AID 624255, 2012;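 active means mean inhibition above about 93%, with at least 55% of replicates each passing it, limit read from the data, passing the limit was not always enough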
C diff HTS – C. difficile growth inhibitors, primary screen, HTS | Clostridium difficile clinical isolate growth, OD600, 24 h; stronger effect = lower value | actives 0.25% (n = 86,000) | growth activity, negative = inhibition, % at 16 µg/mL (by protocol);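 active means mean growth activity at or below -80% and every replicate also at or below -80%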;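 further: 0% = DMSO wells and -100% = levofloxacin 16 µg/mL wells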
* hit, by the source's call; x = not tested or not shown; ! = a repeat was not active. In the library only some 6.8% were active in any assay of this set; here they are far more common.

SMILES	Pf Dd2 growth	T cruzi growth	C diff HTS
CO[C@@H](CN(C)S(=O)(=O)c1ccc(Cl)cc1)[C@H](C)CN([C@@H](C)CO)S(=O)(=O)c1cccc(Cl)c1	-23.1	84.1	x
Cc1ccc(S(=O)(=O)Nc2cccc3c2O[C@H](CN(C)Cc2ccncc2)[C@H](C)CN([C@H](C)CO)C3=O)cc1	-2.6	43.8	-0.5
C[C@@H]1CN([C@H](C)CO)C(=O)c2c(c3ccccc3n2C)-c2ccccc2CO[C@H]1CN(C)S(C)(=O)=O	9.4	12.8	x
COc1ccc2c3c(n(C)c2c1)[C@@H](CO)N(S(=O)(=O)c1ccc(C)cc1)CC31CCN(S(=O)(=O)c2ccc(C)cc2)CC1	-84.9*	x	2.3
O=C(C[C@H]1CC[C@@H]2[C@H](COC[C@H](O)CN2C(=O)Nc2cc(Cl)cc(Cl)c2)O1)N1CCOCC1	x	10.0	-92.1*!
C[C@@H]1CCCCO[C@H](CN(C)S(=O)(=O)c2ccc(Cl)cc2)[C@@H](C)CN([C@H](C)CO)C(=O)c2cc(NS(=O)(=O)c3ccc(Cl)cc3)ccc2O1	-14.6	31.6	-3.1
N#C[C@H]1[C@H](c2ccc(C#CC3CCCC3)cc2)[C@@H](CO)N1C(=O)Cc1ccccn1	-62.4	x	-14.5
Cc1ccc(S(=O)(=O)N[C@@H]2C=C[C@@H](CC(=O)O)O[C@H]2CO)cc1	12.4	21.8	3.7
C[C@H](CO)N1C[C@H](C)[C@H](CN(C)Cc2ccncc2)OCCCC[C@H](C)Oc2ccc(NC(=O)Nc3ccc(C(F)(F)F)cc3)cc2C1=O	26.3	94.1	15.3
C[C@@H]1CCCCO[C@H](CN(C)C(=O)Nc2cccc3ccccc23)[C@@H](C)CN([C@H](C)CO)C(=O)c2cc(NC(=O)Cc3ccccc3)ccc2O1	-39.4	23.2	6.1
C[C@@H]1CN([C@@H](C)CO)C(=O)Cc2cc(NC(=O)CCC(F)(F)F)ccc2O[C@@H]1CN(C)Cc1ccc(Oc2ccccc2)cc1	-11.8	40.9	4.0
C[C@H](CO)N1C[C@H](C)[C@H](CN(C)Cc2ccc3c(c2)OCO3)Oc2ccc(NC(=O)Nc3ccccc3)cc2CC1=O	19.3	-21.6	-12.3
C[C@@H]1CN([C@@H](C)CO)C(=O)c2c(c3ccccc3n2C)-c2ccccc2CO[C@H]1CN(C)Cc1ccc2c(c1)OCO2	-82.9*	x	3.2
COc1ccc(NC(=O)N(C)C[C@H]2Oc3ccc(NC(=O)Nc4ccc(C(F)(F)F)cc4)cc3CC(=O)N([C@H](C)CO)C[C@@H]2C)cc1	-88.1*	35.0	11.1
COc1ccccc1C#Cc1ccc2c(c1)[C@H]1NCC[C@H]1[C@@H](CO)N2	-87.0*	x	-0.3
COc1ccc(S(=O)(=O)Nc2ccc3c(c2)C(=O)N([C@@H](C)CO)C[C@H](C)[C@@H](CN(C)C(=O)NC2CCCCC2)OCCCC[C@@H](C)O3)cc1	-86.8*	101.1	5.5
OC[C@H]1[C@H](c2ccccc2)C2(CN(Cc3ccccc3F)C2)N1Cc1ccccc1F	-93.5*	x	21.6
O=S(=O)(c1cccs1)N1CCCCN2[C@@H](CO)[C@@H](c3ccc(-c4ccccc4)cc3)[C@@H]2C1	-27.8	93.4	55.9
C[C@@H]1CN([C@H](C)CO)C(=O)c2c(c3ccccc3n2C)-c2ccccc2CO[C@H]1CN(C)Cc1ccc2c(c1)OCO2	-36.9	x	-3.9
C[C@@H]1CN([C@@H](C)CO)S(=O)(=O)c2ccc(C#CCN(C)C)cc2O[C@@H]1CN(C)Cc1ccc2c(c1)OCO2	-54.1	84.9	2.9
COc1ccccc1S(=O)(=O)N(C)C[C@@H]1OCc2ccccc2-c2c(n(C)c3ccccc23)C(=O)N([C@@H](C)CO)C[C@H]1C	-62.1	20.0	12.3
COc1ccc2c3c([nH]c2c1)[C@@H](CO)N(C(C)=O)CC31CN(C(=O)Nc2c(C)noc2C)C1	32.3	x	x
C[C@@H]1CN([C@H](C)CO)C(=O)c2cc(NS(=O)(=O)c3ccc(F)cc3)ccc2O[C@@H](C)CCCCO[C@@H]1CN(C)Cc1ccccc1	-45.1	83.7	-6.7
C[C@H](CO)N1C[C@H](C)[C@H](CN(C)C(=O)Nc2ccc3c(c2)OCO3)OCc2ccccc2-c2c(n(C)c3ccccc23)C1=O	-84.7*	92.3	-1.9
COc1cc(CN2C[C@@H]3N[C@H](C2)C3c2ccc(-c3ccncc3)cc2)cc(OC)c1 (stereo not given in full)	-80.9*	x	5.5
SMILES	Pf Dd2 growth	T cruzi growth	C diff HTS
C[C@@H]1CN([C@H](C)CO)S(=O)(=O)c2ccc(C#CC3CCCCC3)cc2O[C@@H]1CN(C)C	-81.1*	50.5	17.5
COCC#Cc1ccc2c(c1)O[C@@H](CN(C)Cc1ccc(F)cc1)[C@H](C)CN([C@@H](C)CO)S2(=O)=O	-74.5	85.4	-3.8
C[C@@H]1CN([C@H](C)CO)C(=O)c2c(c3ccccc3n2C)-c2ccccc2CO[C@@H]1CN(C)Cc1cccc(F)c1	-88.2*	x	32.9
C[C@@H]1CN([C@@H](C)CO)C(=O)c2cc(NC(=O)NC3CCCCC3)ccc2O[C@@H](C)CCCCO[C@@H]1CN(C)Cc1ccncc1	-5.3	87.3	-7.6
CNC[C@@H]1Oc2ccc(N(C)C)cc2CC(=O)N([C@@H](C)CO)C[C@H]1C	-67.1	21.9	0.5
CN1c2ccc(-c3ccccc3F)cc2[C@H]2[C@H](CCN2C(=O)NC2CCCCC2)[C@@H]1CO	-49.6	x	-46.8
COc1ccccc1NC(=O)N[C@@H]1CC[C@H](CCn2cc(-c3cccnc3)nn2)O[C@@H]1CO	-13.0	-0.6	x
C[C@@H]1CCCCO[C@H](CN(C)Cc2ccc3c(c2)OCO3)[C@H](C)CN([C@@H](C)CO)C(=O)c2cc(NC(=O)Nc3ccc4c(c3)OCO4)ccc2O1	-76.7	86.6	x
C[C@@H]1CN([C@@H](C)CO)C(=O)c2ccccc2-c2ccccc2CO[C@@H]1CN(C)Cc1ccccc1C(F)(F)F	-58.6	x	18.5
C[C@H](CO)N1C[C@H](C)[C@H](CN(C)C(=O)Nc2ccccc2)Oc2ncc(-c3cccc(C(F)(F)F)c3)cc2C1=O	-25.5	91.5	17.5
C[C@@H]1CN([C@@H](C)CO)C(=O)c2cccc(NC(=O)Nc3ccccc3)c2O[C@@H]1CN(C)Cc1ccc(C(F)(F)F)cc1	-62.1	-28.2	-96.7*
COc1ccc(S(=O)(=O)Nc2ccc3c(c2)C(=O)N([C@@H](C)CO)C[C@H](C)[C@@H](CN(C)C(=O)C2CCCCC2)OCCCC[C@@H](C)O3)cc1	-92.4*	-36.1	0.5
C[C@@H]1CCCCO[C@H](CN(C)S(=O)(=O)c2ccc(F)cc2)[C@@H](C)CN([C@H](C)CO)C(=O)c2cc(NC(=O)NC3CCCCC3)ccc2O1	-25.6	28.8	15.0
C[C@H]1CCCCO[C@@H](CN(C)Cc2ccc3c(c2)OCO3)[C@@H](C)CN([C@@H](C)CO)C(=O)c2cc(NC(=O)Nc3ccccc3)ccc2O1	-82.4*	94.2	12.2
Cc1ccc(S(=O)(=O)N[C@H]2CC[C@@H](CC(=O)N3CCC(Cc4ccccc4)CC3)O[C@H]2CO)cc1	-1.9	59.6	-8.2
C[C@H]1CN([C@@H](C)CO)C(=O)c2cc(N(C)C)ccc2O[C@H]1CN(C)CC1CCCCC1	14.9	3.5	2.8

High-throughput results: PubChem BioAssay, Broad Institute
